Source: PubChem BioAssay (NCI)
This is part of a sample that, as a whole, favours compounds with a hit. Of some 79,000 tested, about 15% had one in any assay. Unmarked numbers belong to inactive results. Active and inactive are the calls of the source. Cut-off read from the data, not from the text of the source: active = growth inhibition above about 70%; inactive = the rest.

test: NCI Yeast Anticancer Drug Screen. Data for the mec2-1 strain (AID 157); details: S. cerevisiae mec2-1 strain, at 50.0 µM, stronger effect = higher value
Procedure, shortened: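 Readout is yeast growth inhibition, normalised to vehicle-treated controls, in the mec2-1 strain exposed to compound.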

Compound	growth inhibition
N#CCCN(Cc1ccccc1)CN1C(=O)c2ccccc2C1=O	5.5%
N#Cc1ccc(-n2cccc2)cc1	-1.6%
O=C(O)C(CSC(c1ccccc1)(c1ccccc1)c1ccccc1)Nc1ccccc1[N+](=O)[O-] (stereo not given)	99.2% (active)
Cc1ccc[nH]c1=O	-15.1%
Cc1nc(N)sc1C(=O)/C=C/c1ccc([N+](=O)[O-])cc1	-2.6%
c1ccc2nc(N3CCCC3)c(N3CCCC3)nc2c1	-12.6%
C/C(=N/Nc1ccc([N+](=O)[O-])cc1[N+](=O)[O-])C(CC(C(=O)NCc1ccccc1)/C(C)=N\Nc1ccc([N+](=O)[O-])cc1[N+](=O)[O-])C(=O)NCc1ccccc1 (stereo not given)	-16.5%
O=S(=O)(O)c1cc(I)c(O)c2ncccc12	1%
CC/C(Cl)=N\OC(=O)Nc1ccc(C#N)cc1	4.9%
CC(=O)N(C(C)=O)n1c(Cc2ccc(Cl)cc2)nn(C(C)=O)c1=O	-15.1%
CCCSc1ncnc2c1nc(C)n2CO	-2.55%
Cc1ccc(S(=O)(=O)Oc2c(Cl)cc(Cl)cc2Cl)cc1	9.35%
Cc1cc(C)c2c(=O)c3c(oc2c1)O[C@@](C)(CO)C[C@@H]3c1ccccc1	11.2%
Cc1ccc(C(=O)CCN2CCOCC2)c(C)c1	5.55%
CCN(CC)CCNc1ccc2ncn3c4c(OC)ccc(OC)c4c(=O)c1c23	-22.2%
Nc1cc(Cl)cc2c1nc(NCCO)c1ccccc12	60.3%
O=[N+]([O-])c1ccc(N=NNc2ccc([N+](=O)[O-])cc2)cc1	-13%
CC(=O)Nc1ccc(/C=C2\N=C(c3ccccc3)OC2=O)cc1	-1.75%
CN(C)CC(C)(C)CO	-0.2%
CCOc1snc(C(Cl)(Cl)Cl)c1Cl	15.3%

Compound	growth inhibition
CN1CCC2(CC1)C(=O)N(Cc1ccccc1)C(=O)C2c1ccccc1 (stereo not given)	-6.95%
COc1ccc(C2=C/C(=C/c3cccs3)C(=O)O2)cc1	1.45%
BrC1(Br)C2COCOCC21 (stereo not given)	-1.4%
COc1ccc(C(O)Cc2ccccc2)cc1 (stereo not given)	-19.4%
COC(=O)C(C(=O)OC)C(c1cccc([N+](=O)[O-])c1)C(N)c1ccccc1 (stereo not given)	-8.95%
CCOC(=O)NCC1(c2ccccc2)CCN(Cc2ccccc2)CC1	-17.6%
O=C(O)Cc1ccc(-c2ccccc2)[nH]1	-14.7%
COc1ccc2nccc(/C=C/CC3CCN(C(C)=O)CC3)c2c1	29.4%
COc1cc2c[n+](C)c3c(c2cc1OC)Cc1cc2c(cc1-3)OCO2	-13.2%
CCOC(=O)C1=C(Nc2ccc(Cl)cc2Cl)OCC1=O	-5.85%
O=C(c1nc2ccc(Cl)cc2[nH]c1=O)C(O)c1ccco1 (stereo not given)	3.2%
COc1cc(NCCCCCNC(C)C)c2ncccc2c1OC	-9.9%
CC(=O)Nc1cc(F)c(N)c(F)c1	-4.3%
CC1=CC2C(c3ccccc3)Nc3ccccc3N2C1=O (stereo not given)	8.4%
CCOC(=O)C1(Cc2ccc3c(c2)CCC3)Cc2cc3c(cc2C1=O)CCC3 (stereo not given)	-28.1%
COc1ccc2cc(NC(=O)N/N=C\c3ccc(Cl)cc3)ccc2c1	8.9%
O=c1c(-c2ccc(O)cc2)coc2cc(O)cc(O)c12	-6.15%
C/C(=N/O)C1c2ccccc2Cc2ccccc21	-11.8%
CCCCCCCCCC(=O)OCCCC(CCCOC(=O)CCCCCCCCC)OC(=O)CCCCCCCCC	-6.85%
CSc1cc(=O)[nH]c(=O)[nH]1	3.1%
